# Test results: PubChem BioAssay (Tox21)
# Several values for one entry are separate records, joined by “and”; a condition that tells them apart may be missing. Equal values may be shown once. Inconclusive results are not listed. Where a call stands in place of a potency, no number is given. Activity calls are given as the source filed them. Unless noted, calls follow the shape of the dose curve; as a rule, active = well fitted curve in the direction sought with a large enough effect in the repeat runs; inconclusive = weak or mixed curves; inactive = no such curve, though single readings can be large; an effect the other way counts as inactive or inconclusive.
# Test: qHTS assay for small molecule activators of the heat shock response signaling pathway - cell viability counter screen (AID 743209); also: nearly all actives have a fitted effect of over 50% in size
# Conditions: HSE-bla HeLa viability, CellTiter-Glo luminescence, 5 h; series mostly up to 62.6 µM
# How it was run: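 Cytotoxicity counter screen run in the same wells as the heat-shock bla reporter assay: HeLa HSE-bla cells, 5 h compound exposure at 37 C, viability read by CellTiter-Glo luminescence.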
# Potency is read from the fitted curve at half-maximal effect.
row,Structure (SMILES),Potency
1,Oc1cc(Cl)cc(Cl)c1Cl,inactive
2,OC[C@H]1O[C@H](O[C@H]2O[C@H](CO)[C@@H](O)[C@H](O)[C@H]2O)[C@H](O)[C@@H](O)[C@@H]1O,inactive
3,CN1CCN2c3ccccc3Cc3ccccc3C2C1 (configuration not stated),inactive
4,CCCCCC(C)OC(=O)COc1ccc(Cl)c2cccnc12 (configuration not stated),inactive
5,O=C1CCc2ccc(OCCCCN3CCN(c4cccc(Cl)c4Cl)CC3)cc2N1,26.6 µM (active)
6,CN(C)Cc1cc(C(C)(C)C)c(O)c(C(C)(C)C)c1,inactive
7,Cc1cc(C(C)(C)C)cc(C)c1CC1=NCCN1,inactive
8,CN1CCC[C@@H]1CCO[C@](C)(c1ccccc1)c1ccc(Cl)cc1,inactive
9,Cc1cc(C)c(/C=C2\C(=O)Nc3ccccc32)[nH]1,inactive
10,Cc1ccc(N/N=c2\c(=O)cc/c(=N\Nc3ccc(S(=O)(=O)O)cc3)c2=O)c(C)c1,inactive
11,Nc1ccc(NCCO)c([N+](=O)[O-])c1,inactive
12,O=C(c1ccc(O)c(O)c1)c1ccc(O)cc1O,inactive
13,CCOc1ccc2ccccc2c1C(=O)N[C@@H]1C(=O)N2[C@@H]1SC(C)(C)[C@@H]2C(=O)O,inactive
14,CC(C)CCOC(=O)/C=C/c1ccccc1,inactive
15,CCCCCCCCCCCCCCCC[N+](C)(C)CC,39 µM (active) and 23.7 µM (active)
16,CN1CCCCC1CCN1c2ccccc2Sc2ccc(S(C)=O)cc21 (configuration not stated),inactive
17,CCC(=O)C(=O)CC,inactive

row,Structure (SMILES),Potency
1,Nc1cc(Cl)c(O)c(Cl)c1,inactive
2,CC[C@H](C)COC(=O)/C=C/c1ccc(N=Cc2ccc(OC)cc2)cc1,inactive
3,O=c1c(O)c(-c2ccc(O)cc2O)oc2cc(O)cc(O)c12,inactive
4,O=[N+]([O-])c1ccc(O)cc1C(F)(F)F,inactive
5,Cl[Si](Cl)(c1ccccc1)c1ccccc1,inactive
6,CC(C)(C)c1ccc(C(O)CCCN2CCC(C(O)(c3ccccc3)c3ccccc3)CC2)cc1 (configuration not stated),21.1 µM (active)
7,NC(=S)NC(N)=S,inactive
8,CCCCC/C=C\C/C=C\CCCCCCCC(=O)O,42.9 µM (active)
9,O=C(Nc1ccc2c(O)c(N=Nc3ccc(N=Nc4ccc(S(=O)(=O)O)cc4)cc3)c(S(=O)(=O)O)cc2c1)c1ccccc1,inactive
10,O=C(O)c1cc(O)c2ccccc2c1O,21.9 µM (active)
11,[Cu+],inactive
12,Cc1cc(C(C)(C)C)c(O)c(C)c1Cn1c(=O)n(Cc2c(C)cc(C(C)(C)C)c(O)c2C)c(=O)n(Cc2c(C)cc(C(C)(C)C)c(O)c2C)c1=O,inactive
13,CCOC(=O)c1ccc(C2CCC(NC[C@H](O)COc3ccc(O)c(NS(C)(=O)=O)c3)CC2)cc1 (some centres not stated),inactive
14,CC(N=C(NC#N)Nc1ccncc1)C(C)(C)C (configuration not stated),inactive
15,COc1cc(S(=O)(=O)O)c(C)cc1N=Nc1c(O)ccc2cc(S(=O)(=O)O)ccc12,inactive
16,CCCCCCCCCCCCCC[N+](C)(C)Cc1ccccc1,44.3 µM (active) and 26.6 µM (active)

# Test: qHTS assay for small molecule activators of the heat shock response signaling pathway (AID 743210; active = well fitted activation curve with a large enough effect in the signal ratio in the repeat runs, with a control signal flat, not every such curve was filed as active; the % refers to the signal ratio;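 as to activation: HeLa cells with beta-lactamase reporter driven by heat shock elements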)
# Conditions: HeLa HSE-bla reporter, beta-lactamase ratio, 5 h; series mostly up to 62.6 µM
# How it was run: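 Following overnight attachment, HSE-bla HeLa cells received test compounds for 5 h at 37 C; beta-lactamase activity was then detected via FRET substrate fluorescence.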
row,Structure (SMILES),Potency
1,Oc1cc(Cl)cc(Cl)c1Cl,inactive
2,CN1CCN2c3ccccc3Cc3ccccc3C2C1 (configuration not stated),inactive
3,CN(C)Cc1cc(C(C)(C)C)c(O)c(C(C)(C)C)c1,inactive
4,Cc1cc(C(C)(C)C)cc(C)c1CC1=NCCN1,inactive
5,CN1CCC[C@@H]1CCO[C@](C)(c1ccccc1)c1ccc(Cl)cc1,inactive
6,Cc1cc(C)c(/C=C2\C(=O)Nc3ccccc32)[nH]1,inactive
7,Cc1ccc(N/N=c2\c(=O)cc/c(=N\Nc3ccc(S(=O)(=O)O)cc3)c2=O)c(C)c1,inactive
8,Nc1ccc(NCCO)c([N+](=O)[O-])c1,inactive
9,CN1CCCCC1CCN1c2ccccc2Sc2ccc(S(C)=O)cc21 (configuration not stated),inactive
10,CCC(=O)C(=O)CC,inactive
11,O=S(=O)(O)c1ccc(N=Nc2c(O)ccc3ccccc23)cc1,inactive
12,O=[N+]([O-])c1ccc(O)cc1C(F)(F)F,inactive
13,NC(=S)NC(N)=S,34.7 µM (active)
14,CCOC(=O)c1ccc(C2CCC(NC[C@H](O)COc3ccc(O)c(NS(C)(=O)=O)c3)CC2)cc1 (some centres not stated),inactive

# Test: qHTS assay to identify small molecule agonists of the peroxisome proliferator-activated receptor delta (PPARd) signaling pathway - cell viability counter screen (AID 743211); also: nearly all actives have a fitted effect of over 55% in size
# Conditions: PPARd-bla HEK293H viability, CellTiter-Glo luminescence, 17 h; series mostly up to 62.6 µM
# How it was run: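 In the same wells used for beta-lactamase reporter measurement, cytotoxicity is scored by CellTiter-Glo. HEK293H PPARd-bla cells receive compound for 17 h at 37C following a 5 h settling period.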
row,Structure (SMILES),Potency
1,Oc1cc(Cl)cc(Cl)c1Cl,inactive
2,OC[C@H]1O[C@H](O[C@H]2O[C@H](CO)[C@@H](O)[C@H](O)[C@H]2O)[C@H](O)[C@@H](O)[C@@H]1O,inactive
3,C/C=C/C=C/COC(=O)C(C)C,inactive
4,O=C1CCc2ccc(OCCCCN3CCN(c4cccc(Cl)c4Cl)CC3)cc2N1,11.9 µM (active)
5,Cc1cc(C(C)(C)C)cc(C)c1CC1=NCCN1,inactive
6,CN1CCC[C@@H]1CCO[C@](C)(c1ccccc1)c1ccc(Cl)cc1,29.8 µM (active)
7,Cc1cc(C)c(/C=C2\C(=O)Nc3ccccc32)[nH]1,inactive
8,Cc1ccc(N/N=c2\c(=O)cc/c(=N\Nc3ccc(S(=O)(=O)O)cc3)c2=O)c(C)c1,inactive
9,Nc1ccc(NCCO)c([N+](=O)[O-])c1,inactive
10,CCOc1ccc2ccccc2c1C(=O)N[C@@H]1C(=O)N2[C@@H]1SC(C)(C)[C@@H]2C(=O)O,inactive
11,CC(C)CCOC(=O)/C=C/c1ccccc1,inactive
12,C[C@H]1NCc2cc(-c3ccc4c(=O)c(C(=O)O)cn(C5CC5)c4c3OC(F)F)ccc21,inactive
13,CCCCCCCCCCCCCCCC[N+](C)(C)CC,21.9 µM (active) and 29.8 µM (active)
14,CCC(=O)C(=O)CC,inactive
15,Nc1cc(Cl)c(O)c(Cl)c1,inactive
16,O=S(=O)(O)c1ccc(N=Nc2c(O)ccc3ccccc23)cc1,inactive
17,CC[C@H](C)COC(=O)/C=C/c1ccc(N=Cc2ccc(OC)cc2)cc1,inactive
18,O=c1c(O)c(-c2ccc(O)cc2O)oc2cc(O)cc(O)c12,inactive
19,COCCOc1cc2cc(C(=O)NC3CCN(C(C)C)CC3)n(CC(=O)Nc3ccc(Cl)cn3)c2cn1,inactive
20,Cl[Si](Cl)(c1ccccc1)c1ccccc1,inactive
21,CC(C)(C)c1ccc(C(O)CCCN2CCC(C(O)(c3ccccc3)c3ccccc3)CC2)cc1 (configuration not stated),10.6 µM (active)
22,NC(=S)NC(N)=S,inactive
23,CCCCC/C=C\C/C=C\CCCCCCCC(=O)O,inactive
24,O=C(Nc1ccc2c(O)c(N=Nc3ccc(N=Nc4ccc(S(=O)(=O)O)cc4)cc3)c(S(=O)(=O)O)cc2c1)c1ccccc1,inactive
25,[Cu+],inactive
26,CCOC(=O)c1ccc(C2CCC(NC[C@H](O)COc3ccc(O)c(NS(C)(=O)=O)c3)CC2)cc1 (some centres not stated),35.9 µM (active)
27,CC(N=C(NC#N)Nc1ccncc1)C(C)(C)C (configuration not stated),inactive
28,COc1cc(S(=O)(=O)O)c(C)cc1N=Nc1c(O)ccc2cc(S(=O)(=O)O)ccc12,inactive
29,CCCCCCCCCCCCCC[N+](C)(C)Cc1ccccc1,22.2 µM (active) and 21.1 µM (active)
30,COc1cccc2c1C(=O)c1c(O)c3c(c(O)c1C2=O)C[C@@](O)(C(C)=O)C[C@@H]3O[C@H]1C[C@H](N)[C@H](O)[C@H](C)O1,24.7 µM (active) and 33.5 µM (active)
